Source: PubChem BioAssay (NCI)
Compounds without any hit were thinned out: in the full panel of roughly 79,000, 15% have a hit. Calls of active or inactive are those of the source. Cut-off read from the data, not from the text of the source: active = growth inhibition above about 70%; inactive = the rest.

Assay: NCI Yeast Anticancer Drug Screen. Data for the mlh1 strain (AID 171);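 note: 0% = growth of vehicle-treated control cultures of the same strain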
Conditions: S. cerevisiae mlh1 strain growth inhibition, stronger effect = higher value
Experimental: Growth inhibition of yeast strains with defined genetic alterations is measured as a screen for potential anti-cancer activity. Selected strains with alterations in DNA damage repair or cell cycle control were exposed to compounds and growth inhibition was measured relative to vehicle treated controls. The strain used in this assay is mlh1

Measured: growth inhibition

Cc1ccc(N=Nc2ccc(O)c(C)c2)cc1
active: at 11.0 µM 91% | at 33.0 µM 97% | at 100.0 µM 80%
inactive: at 1.2 µM 19% | at 3.7 µM 10%

O=c1[nH]c2ccccc2c2nc3ccccc3n12
inactive: at 1.2 µM -40% | at 3.7 µM -22% | at 11.0 µM -14% | at 33.0 µM 38% | at 100.0 µM 37%

CN(NC(=O)/C(=C/c1ccc(O)cc1)NC(=O)c1ccccc1)c1ccnc2cc(Cl)ccc12
inactive: at 1.2 µM 1% | at 3.7 µM 4% | at 11.0 µM 21% | at 33.0 µM 64%
active: at 100.0 µM 81%

Nc1nc(F)nc2c1ncn2C1OC(COP(=O)(O)O)C(O)C1O (stereo not given)
inactive: at 1.2 µM 0% | at 3.7 µM 2% | at 11.0 µM 5% | at 33.0 µM 9% | at 100.0 µM 19%

O=C(Nc1ccc2c(c1)Cc1c-2ccc([N+](=O)[O-])c1F)C(F)(F)F
inactive: at 1.2 µM 5% | at 3.7 µM 3% | at 11.0 µM 3% | at 33.0 µM 2% | at 100.0 µM 2%

OCCN(CCO)c1ccc2c(c1)Cc1ccccc1-2
inactive: at 1.2 µM -13% | at 3.7 µM -7% | at 11.0 µM -6% | at 33.0 µM -6% | at 100.0 µM 26%

O=S(=O)(N/N=C/c1cccc(Cl)c1)c1ccccc1
active: at 33.0 µM 83% | at 100.0 µM 99%
inactive: at 1.2 µM -3% | at 3.7 µM 0% | at 11.0 µM 11%

O=C1OC2C(O)COC2(OCc2c[nH]c3ccccc23)C1O (stereo not given) (tested in a mixture with another compound)
active: at 100.0 µM 87%
inactive: at 1.2 µM -1% | at 3.7 µM -2% | at 11.0 µM -2% | at 33.0 µM 11%
